# A selection: hits, their analogues and other compounds. The true share with any hit is near 4.7%.
# D1 PAM: potentiators of human D1 dopamine receptor | P21728 | HEK293 TREx D1 cells, calcium flux, dopamine EC20 potentiation | potentiation, % at 10 µM | hit rate 0.036% among 360,000; in the data active = potentiation above about 30%; also: 0% is about no effect
# Target sequence (P21728 whole entry, looked up): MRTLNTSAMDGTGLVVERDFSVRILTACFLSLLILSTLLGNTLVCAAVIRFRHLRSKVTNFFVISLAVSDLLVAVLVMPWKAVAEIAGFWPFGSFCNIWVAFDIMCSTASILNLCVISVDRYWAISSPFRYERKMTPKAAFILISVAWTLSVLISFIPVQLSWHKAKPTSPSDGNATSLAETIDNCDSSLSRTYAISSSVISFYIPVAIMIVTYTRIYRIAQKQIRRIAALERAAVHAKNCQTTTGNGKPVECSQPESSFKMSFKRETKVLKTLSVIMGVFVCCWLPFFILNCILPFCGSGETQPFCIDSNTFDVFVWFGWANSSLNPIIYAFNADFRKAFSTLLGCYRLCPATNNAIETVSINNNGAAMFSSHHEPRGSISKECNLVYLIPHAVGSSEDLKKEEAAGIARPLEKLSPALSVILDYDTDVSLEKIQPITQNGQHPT
# D1 antag: human D1 dopamine receptor antagonism; HEK293 TREx D1 cells, calcium flux, dopamine EC80; active compounds read low; P21728; activity change, negative = inhibition, % at 10 µM; AID 504652; hit rate 3.2% among 360,000; in the data active = activity change below about -30%; also: % is scaled to controls: 0 for no effect and ±100 for the full control effect
#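 Using tetracycline-induced force-coupled D1 Hek293 cells and a calcium dye, signals were followed for 180 s after compound, then for 180 s after EC80 dopamine, to detect inhibitors.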
# TRHR agonist: TRH receptor (human) agonism; activation, % at 2 µM; P34981; hit rate 0.18% among 360,000; TRHR cells, calcium flux fluo-8, FDSS agonist mode; AID 493084; also: 0% is about no effect
#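 Fluo-8-loaded TRHR cells; 10 s baseline, compound added, kinetic Ca2+ fluorescence read 1/s, agonist mode.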
# TRHR PAM: allosterically enhances the human TRH receptor; P34981; TRHR cells, fluo-8 calcium fluorescence, EC20 TRH enhancement; enhancement, % at 2 µM; hit rate 0.66% among 360,000; AID 493056; in the data active = enhancement above about 30%; also: 0% is about no effect
#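 Enhancer read-out: after compound pinning and an initial kinetic agonist-mode read, an EC20 of TRH (10 nM final) was injected and fluo-8 calcium signal (Ex 480/Em 530) followed at 1 s/cycle for 100 cycles in TRHR-expressing cells.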
# D1 ag: human D1 receptor agonism; hit rate 1% among 360,000; HEK293 T-REx D1 cells, calcium flux, agonist mode; AID 504660; P21728; activation, % at 2 µM; also: 0% is about no effect
#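 Tetracycline-induced HEK293 TREx D1 cells, force-coupled to calcium signalling, were dye-loaded with a no-wash calcium kit. Compound was pin-added after a 10 s baseline. Fluorescence was read kinetically at 1 cycle/s for 180 s, with calcium rises flagged as agonism.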
# * hit, by the source's call; . = no result given; ! = repeats disagree. Rule as the data show it, unless noted: active = activation above about 30%; inactive = the rest.
SMILES,D1 PAM,D1 antag,TRHR agonist,TRHR PAM,D1 ag
CCCCC(CC)CNC(=O)CCS(=O)(=O)c1cccc2nonc12 (stereo not given),-2,-56*,-1,2,3
CCOC(=O)c1c(NC(=O)c2cc3nc(-c4ccc(OC)cc4)cc(C(F)(F)F)n3n2)sc(C)c1C,1,8,1,11,2
COc1ccc(S(=O)(=O)NCC(c2ccco2)S(=O)(=O)c2cccs2)cc1F (stereo not given),-2,.,4,-3,4
Clc1ccccc1N=C1SCCS1,8,7,-1,-3,36*
COC(=O)CSC1=C(C#N)C(c2cccc(F)c2)CC(=O)N1 (stereo not given),-5,-11,0,22,2
Cc1ccc2nc(-c3ccc(NC(=S)NC4CC(C)(C)NC(C)(C)C4)cc3)sc2c1,-3,-3,0,1,41*
Cc1nc2ccc(S(=O)(=O)NC(C(=O)N3CCn4c3nc3ccccc34)C(C)C)cc2s1 (stereo not given),-6,-55*,1,-12,1
C/C(=N/OCC(=O)Nc1ccccc1)c1cccs1,11,-3,0,2,31*
O=C(CCC(=O)Nc1ccccc1)N/N=C/c1ccncc1,-4,-6,-1,14,5
O=c1c(-c2ccccc2)c(-c2ccccc2)oc2cc(O)cc(O)c12,-1,53,-3,-10,40*
Clc1ccc(-c2cnc(Oc3ccccc3)nc2)cc1,-4,-3,0,-7,1
Cc1ccc(NC(=O)CSc2nccn2Cc2ccco2)cc1Cl,-5,3,-1,35*,4
N#Cc1c(N)nc(N2CCCC2)c(C#N)c1-c1ccc(Cl)cc1,-13,-57*,-1,-9,3
CCCCc1ccc(S(=O)(=O)Nc2ccc(C)c(NS(C)(=O)=O)c2)cc1,-5,-35*,0,8,23
Cc1c(NC(=O)C(C)OC(=O)c2ccc(NC(=O)CC#N)cc2)c(=O)n(-c2ccccc2)n1C (stereo not given),1,-33*,0,11,2
Cc1ccc(NC(=O)c2cn3c4c(ccc(Cl)c4c2=O)OC(C)C3)c(C)c1 (stereo not given),1,10,1,12,2
O=C(COc1ccc(Br)cc1Cl)Nc1ncn[nH]1,-4,6,-1,0,-1
COc1ccc(-c2nc(/C=C3\C(C)=Nc4ccccc43)c(O)o2)cc1,-5,-15,8,2,33*
COc1cccc2c(=O)cn[nH]c12,-7,-52*,0,2,1
Cc1nc2ccc(S(=O)(=O)NCC(=O)N3CCN(c4ccccc4)CC3)cc2s1,-5,-39*,0,-7,1
O=C1CC(c2ccccc2)Sc2nc(-c3ccc(F)cc3)nn21 (stereo not given),-2,16,0,1,2
COc1cc(NC(=O)c2c(F)c(F)c(OC)c(F)c2F)ccc1NC(=O)c1cccs1,-12,-46*,0,-9,3
CC(C)c1nn2c(=O)cc(COC(=O)c3ccco3)nc2s1,-3,6,0,5,1
NC(=O)c1c(NC(=O)C2COc3ccccc3O2)sc2c1CCN(Cc1ccccc1)C2 (stereo not given),-1,-25,38*,1,105*
CCc1c(C)sc(NC(=O)c2cc(C(C)C)on2)c1C#N,3,-32*,0,-7,9
SMILES,D1 PAM,D1 antag,TRHR agonist,TRHR PAM,D1 ag
O=C(c1cccc([N+](=O)[O-])c1)N1c2ncnn2C2(CCCCC2)[C@@H]2CCCC[C@@H]21,0,-3,-1,7,5
O=C(CC(=O)N/N=C/c1c(F)cccc1Cl)NCc1ccccc1,-4,-81*,1,-3,0
COc1ccc(N2C3=[N+](CC2(C)O)c2ccccc2CC3)cc1 (stereo not given),-2,-89*,0,-3,3
COc1ccc(S(=O)(=O)N2CCC(O)(c3ccc(Cl)cc3)CC2)cc1OC,-4,-23,0,-1,0
CC1CN(c2ccc([N+](=O)[O-])c(NCCOc3ccccc3)c2)CC(C)N1 (stereo not given),-10,-15,2,3,17
CC(C)CN(C(=O)CN1CCN(c2cccc(Cl)c2)CC1)c1c(N)n(CC(C)C)c(=O)[nH]c1=O,7,-7,0,0,1
O=C(Nc1cccc(C(F)(F)F)c1)Nc1ccc2snnc2c1,-3,-69*,3,6,37*
Cc1ccc(NC(=S)NNC(=O)Cn2nc([N+](=O)[O-])cc2C)cc1,-7,-5,0,2,2
